Inconclusive results are not listed. The source made the active and inactive calls. The calls were made as follows, unless noted: active = hit-call score of the fitted dose curve at least 0.9, where 1 is the maximum; inconclusive = response in the unintended direction; inactive = score below 0.9.
Columns and labels:
DIO1 (gene 1733) = test: CCTE_GLTED_hDIO1: CCTE's human Deiodinase 1 (DIO1) Inhibition Assay, Great Lakes Toxicology and Ecology Division (GLTED) Lab (AID 2283987);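 also: isolated human DIO1 enzyme in a cell-free setup rather than cells; enzyme activity read as free iodide liberated from substrate via Sandell-Kolthoff colorimetry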
How it was run: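 Inhibition of human deiodinase 1 is scored as reduced iodide liberation after a 3 h enzyme–chemical incubation, detected colorimetrically by the Sandell-Kolthoff reaction against DMSO controls.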

[1] = molecular target: Nucleoli Translocation, AR (gene 367) (UniProt P10275); test: UPITT_HCI_U2OS_AR_TIF2_Nucleoli_Antagonist: University of Pittsburgh U2OS Androgen Receptor-Transcriptional Intermediary Factor 2 (AR-TIF2) Antagonism High Content Imaging Assay for Nucleoli Translocation (AID 2283997)
How it was run: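 Antagonism is read as loss of nucleolar AR-RFP signal relative to DHT, imaged in U2OS cells also carrying GFP-TIF2. Compounds screened at 20 uM final, 0.2% DMSO; primary actives retested in triplicate.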

[2] = molecular target: Thyroid hormone receptor alpha (Rattus norvegicus) + Thyroid hormone receptor beta (Rattus norvegicus) (UniProt P18113+P63059); test: TOX21_TR_LUC_GH3_Agonist_Followup: Tox21 GH3 Thyroid Hormone Receptor Agonism Luciferase Follow-Up Assay (AID 2283939)
How it was run: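 Agonist-mode confirmatory run: 15 concentrations (5 nM to 92 uM final) on GH3 rat pituitary cells, 24 h at 37C/5% CO2, T3 as positive control. Luminescence read with ONE-Glo after 30 min.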

THRA (gene 7067) = THRA (gene 7067) (UniProt P10827); test: TOX21_TRA_COA_Agonist_Followup_ratio: Tox21 Thyroid Hormone Receptor alpha Agonism through Coactivator Recruitment Follow-Up Assay, Ratio (AID 2283948; active = hit-call score of the fitted dose curve at least 0.9, where 1 is the maximum; inactive = score below 0.9)
How it was run: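 Follow-up specificity assay in which TRα ligand-binding domain, expressed as a GST fusion, recruits a fluorescein-labelled SRC-2 peptide. Energy transfer from a terbium anti-GST antibody gives the acceptor/donor ratio, fitted upward relative to DMSO.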

THRB (gene 7068) [3] = molecular target: THRB (gene 7068) (UniProt P10828); test: TOX21_TRB_BLA_Agonist_Followup_ratio: Tox21 Thyroid Hormone Receptor beta Agonism Beta-lactamase (BLA) Follow-Up Assay, Ratio (AID 2283954)
How it was run: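 Agonist mode: compounds (11-point, triplicate) incubated 18 h with HEK293T cells carrying GAL4-DBD/human TRβ-LBD and UAS-β-lactamase. Blue/green (460/530 nm) FRET ratio read after 2 h CCF4-AM loading; CellTiter-Glo viability run in the same plates.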

THRB (gene 7068) [4] = molecular target: THRB (gene 7068) (UniProt P10828); test: TOX21_TRB_COA_Agonist_Followup_ratio: Tox21 Thyroid Hormone Receptor beta Agonism through Coactivator Recruitment Follow-Up Assay, Ratio (AID 2283963; active = hit-call score of the fitted dose curve at least 0.9, where 1 is the maximum; inactive = score below 0.9)
How it was run: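 Cell-free TR-FRET coactivator recruitment: GST-tagged TRβ LBD (5.0 nM) with 0.10% BSA incubated with compound, then fluorescein-SRC-2 peptide (200 nM) and Tb-anti-GST antibody (2 nM) added. 520:495 nm ratio normalized to DMSO (0%) and T3 (100%).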

[5] = molecular target: Retinoic acid receptor RXR-alpha (Homo sapiens) (UniProt P19793); test: TOX21_TR_RXR_BLA_Agonist_Followup_ratio: Tox21 Thyroid Hormone Receptor beta Retinoid X Receptor alpha (RXRa) Agonism Beta-lactamase (BLA) Follow-Up Assay, Ratio (AID 2283968)
How it was run: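 Agonist mode: compounds given to RXRa-bla HEK293T cells at 11 concentrations, triplicate, 16 h at 37C/5% CO2. Readout is the 460:530 nm blue/green ratio after 2 h substrate loading at room temperature; DMSO baseline, 9-cis retinoic acid control.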

[6] = TOX21_TR_RXR_BLA_Agonist_Followup_viability: Viability Assessment in the Tox21 Thyroid Hormone Receptor beta Retinoid X Receptor alpha (RXRa) Agonism Beta-lactamase (BLA) Follow-Up Assay (AID 2283970)
How it was run: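 CellTiter-Glo ATP luciferase read-out of cell viability, multiplexed with the beta-lactamase reporter run. RXRa-bla HEK293T cells in charcoal-stripped serum medium were exposed 16 h at 37C; data fitted both directions relative to DMSO.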

[7] = CEETOX_H295R_ESTRADIOL_noMTC: CeeTox H295R High-throughput Steroidogenesis Assay for Estradiol, maximum tolerated concentration (MTC) filtered results only (AID 2283919; active = hit-call score of the fitted dose curve at least 0.9, where 1 is the maximum; inactive = score below 0.9); settings: actives raise or lower the signal
How it was run: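 Readout: dansyl-derivatized estradiol quantified by LC-MS/MS in medium from H295R cells dosed 48 h (0.1% DMSO) following 48 h forskolin (10 uM) prestimulation. Gain or loss of signal fitted against DMSO; no MTC filtering applied.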

[8] = CEETOX_H295R_PROG_noMTC: CeeTox H295R High-throughput Steroidogenesis Assay for Progesterone (PROG), maximum tolerated concentration (MTC) filtered results only (AID 2283920; active = hit-call score of the fitted dose curve at least 0.9, where 1 is the maximum; inactive = score below 0.9); settings: actives raise or lower the signal
How it was run: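 Progesterone secreted into medium was measured by HPLC-MS/MS after MTBE extraction, following 48 h chemical exposure (0.1% DMSO) of forskolin-prestimulated (10 uM, 48 h) H295R adrenal cells. Gain or loss fitted against DMSO; no MTC filtering.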

[9] = CEETOX_H295R_ESTRONE_noMTC: CeeTox H295R High-throughput Steroidogenesis Assay for Estrone, maximum tolerated concentration (MTC) filtered results only (AID 2283921; active = hit-call score of the fitted dose curve at least 0.9, where 1 is the maximum; inactive = score below 0.9); settings: actives raise or lower the signal
How it was run: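 Estrone in spent medium, quantified by tandem MS following dansyl chloride derivatization, after 48 h chemical exposure (0.1% DMSO) of forskolin-prestimulated (10 uM, 48 h) H295R cells; concentrations not MTC-filtered, bidirectional fit against DMSO.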

[10] = CEETOX_H295R_CORTISOL_noMTC: CeeTox H295R High-throughput Steroidogenesis Assay for Cortisol, maximum tolerated concentration (MTC) filtered results only (AID 2283916; active = hit-call score of the fitted dose curve at least 0.9, where 1 is the maximum; inactive = score below 0.9); settings: actives raise or lower the signal
How it was run: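 Cortisol secretion measured by LC-MS/MS after 48 h chemical treatment (final 0.1% DMSO) of forskolin-primed (10 uM, 48 h) H295R cells; gain or loss fitted relative to DMSO, without maximum-tolerated-concentration filtering.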

[11] = CEETOX_H295R_CORTIC_noMTC: CeeTox H295R High-throughput Steroidogenesis Assay for Corticosterone (CORTIC), maximum tolerated concentration (MTC) filtered results only (AID 2283917; active = hit-call score of the fitted dose curve at least 0.9, where 1 is the maximum; inactive = score below 0.9); settings: actives raise or lower the signal
How it was run: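 Human adrenal H295R cells were prestimulated 48 h with 10 uM forskolin, then exposed 48 h to chemical in 0.1% DMSO. Medium corticosterone was MTBE-extracted and quantified by HPLC-MS/MS; bidirectional fits versus DMSO, concentrations not MTC-filtered.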

[12] = CEETOX_H295R_DOC_noMTC: CeeTox H295R High-throughput Steroidogenesis Assay for DOC, maximum tolerated concentration (MTC) filtered results only (AID 2283918; active = hit-call score of the fitted dose curve at least 0.9, where 1 is the maximum; inactive = score below 0.9); settings: actives raise or lower the signal
How it was run: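 11-Deoxycorticosterone secreted by human adrenal H295R cells quantified by HPLC-MS/MS after 48 h chemical exposure (0.1% DMSO), following 48 h 10 uM forskolin prestimulation. Concentrations not filtered by MTT-derived MTC; bidirectional fitting.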

[13] = CEETOX_H295R_TESTO_noMTC: CeeTox H295R High-throughput Steroidogenesis Assay for Testosterone (TESTO), maximum tolerated concentration (MTC) filtered results only (AID 2283924; active = hit-call score of the fitted dose curve at least 0.9, where 1 is the maximum; inactive = score below 0.9); settings: actives raise or lower the signal
How it was run: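 Medium testosterone, measured by HPLC-MS/MS after liquid-liquid extraction, was fitted in both directions relative to DMSO without MTC filtering. Adrenal H295R cells received 48 h chemical exposure (0.1% DMSO final) after 48 h forskolin (10 uM) prestimulation; viability by MTT.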

PGR (gene 5241) [14] = molecular target: PGR (gene 5241) (UniProt P06401); test: TOX21_PR_BLA_Followup_Antagonist_ratio: Tox21 HEK293 Progesterone Receptor (PR) Antagonism Beta-lactamase Follow-Up Assay, Ratio (AID 2283934);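 also: PR-UAS-bla HEK293T cells stimulated with 1 nM R5020 agonist for 16 hr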
How it was run: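 Readout is the blue/green (ch2/ch1) substrate cleavage ratio after 2 hours at room temperature, following 16 hr co-treatment of PR-bla HEK293T cells with compound and 1nM promegestone. Multiplexed CellTiter-Glo viability flags cytotoxicity; DMSO baseline.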

[15] = TOX21_PR_BLA_Followup_Agonist_viability: Viability Assessment in the Tox21 HEK293 Progesterone Receptor (PR) Agonism Beta-lactamase Follow-Up Assay (AID 2283935);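 also: signal loss means lower viability so actives are cytotoxic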
How it was run: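 Run multiplexed with the beta-lactamase FRET read, this endpoint measures ATP by CellTiter-Glo luminescence (30 min, room temperature). PR-UAS-bla HEK293T cells received compound 6 hr after plating and were then incubated 16 hr at 37C in 2% stripped serum.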

[16] = TOX21_PR_BLA_Followup_Antagonist_viability: Viability Assessment in the Tox21 HEK293 Progesterone Receptor (PR) Antagonism Beta-lactamase Follow-Up Assay (AID 2283936);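 also: cells exposed to compound with R5020 agonist for 16 h; hits lower the luminescence signal meaning cytotoxicity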
How it was run: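 PR-UAS-bla HEK293T cells in medium with 2% charcoal-stripped FBS were treated with compounds plus R5020 for 16 hr at 37C. After the beta-lactamase read, CellTiter-Glo was added to the same wells and luminescence read after 30 min at room temperature.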

PGR (gene 5241) [17] = molecular target: PGR (gene 5241) (UniProt P06401); test: TOX21_PR_LUC_Followup_Antagonist: Tox21 HEK293 Progesterone Receptor (PR) Antagonism Luciferase Follow-Up Assay (AID 2283938);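 also: curve fitted upward as signal gain over DMSO baseline despite antagonist label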
How it was run: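 Cells are grown 5 days in charcoal-stripped-FBS assay medium, plated, left 5 h, then dosed with compound and incubated 16 h. ONE-Glo reagent is added and luminescence read after 30 min.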

[18] = TOX21_PR_LUC_Followup_Agonist_viability: Viability Assessment in the Tox21 HEK293 Progesterone Receptor (PR) Agonism Luciferase Follow-Up Assay (AID 2283941);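 also: loss of signal means cytotoxicity so actives lower viability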
How it was run: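 Cytotoxicity counter-readout in the PR-A luciferase reporter line HEK293, with 16 h compound exposure at 37C after cells were cultured in charcoal-stripped serum. Cellular ATP quantified by CellTiter-Glo luminescence.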

Sequence of Nucleoli Translocation, AR (gene 367) (P10275 whole entry, looked up): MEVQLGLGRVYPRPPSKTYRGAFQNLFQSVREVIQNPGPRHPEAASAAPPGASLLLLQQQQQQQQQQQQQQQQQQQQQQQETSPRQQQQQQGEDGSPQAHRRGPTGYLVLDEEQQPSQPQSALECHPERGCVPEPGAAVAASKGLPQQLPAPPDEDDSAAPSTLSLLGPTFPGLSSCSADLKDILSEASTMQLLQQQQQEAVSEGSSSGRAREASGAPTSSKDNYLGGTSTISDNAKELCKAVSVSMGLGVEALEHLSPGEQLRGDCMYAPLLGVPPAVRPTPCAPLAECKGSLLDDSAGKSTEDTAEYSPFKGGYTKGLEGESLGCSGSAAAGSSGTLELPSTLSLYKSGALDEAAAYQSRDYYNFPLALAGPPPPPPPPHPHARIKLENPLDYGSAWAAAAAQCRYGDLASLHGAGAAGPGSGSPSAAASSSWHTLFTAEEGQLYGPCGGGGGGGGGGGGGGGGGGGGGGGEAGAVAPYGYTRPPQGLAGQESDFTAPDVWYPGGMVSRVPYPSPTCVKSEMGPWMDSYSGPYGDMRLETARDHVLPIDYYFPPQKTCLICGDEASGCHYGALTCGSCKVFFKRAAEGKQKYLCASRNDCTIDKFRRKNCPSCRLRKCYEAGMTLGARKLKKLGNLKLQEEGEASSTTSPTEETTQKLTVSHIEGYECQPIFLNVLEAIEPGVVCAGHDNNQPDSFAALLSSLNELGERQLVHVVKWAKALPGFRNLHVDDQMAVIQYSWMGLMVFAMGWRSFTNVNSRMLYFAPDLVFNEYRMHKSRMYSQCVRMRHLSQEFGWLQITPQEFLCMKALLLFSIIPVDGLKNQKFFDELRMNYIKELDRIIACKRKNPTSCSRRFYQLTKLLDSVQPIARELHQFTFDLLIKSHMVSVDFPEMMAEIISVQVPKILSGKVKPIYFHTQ
Sequence of PGR (gene 5241) (P06401 whole entry, looked up): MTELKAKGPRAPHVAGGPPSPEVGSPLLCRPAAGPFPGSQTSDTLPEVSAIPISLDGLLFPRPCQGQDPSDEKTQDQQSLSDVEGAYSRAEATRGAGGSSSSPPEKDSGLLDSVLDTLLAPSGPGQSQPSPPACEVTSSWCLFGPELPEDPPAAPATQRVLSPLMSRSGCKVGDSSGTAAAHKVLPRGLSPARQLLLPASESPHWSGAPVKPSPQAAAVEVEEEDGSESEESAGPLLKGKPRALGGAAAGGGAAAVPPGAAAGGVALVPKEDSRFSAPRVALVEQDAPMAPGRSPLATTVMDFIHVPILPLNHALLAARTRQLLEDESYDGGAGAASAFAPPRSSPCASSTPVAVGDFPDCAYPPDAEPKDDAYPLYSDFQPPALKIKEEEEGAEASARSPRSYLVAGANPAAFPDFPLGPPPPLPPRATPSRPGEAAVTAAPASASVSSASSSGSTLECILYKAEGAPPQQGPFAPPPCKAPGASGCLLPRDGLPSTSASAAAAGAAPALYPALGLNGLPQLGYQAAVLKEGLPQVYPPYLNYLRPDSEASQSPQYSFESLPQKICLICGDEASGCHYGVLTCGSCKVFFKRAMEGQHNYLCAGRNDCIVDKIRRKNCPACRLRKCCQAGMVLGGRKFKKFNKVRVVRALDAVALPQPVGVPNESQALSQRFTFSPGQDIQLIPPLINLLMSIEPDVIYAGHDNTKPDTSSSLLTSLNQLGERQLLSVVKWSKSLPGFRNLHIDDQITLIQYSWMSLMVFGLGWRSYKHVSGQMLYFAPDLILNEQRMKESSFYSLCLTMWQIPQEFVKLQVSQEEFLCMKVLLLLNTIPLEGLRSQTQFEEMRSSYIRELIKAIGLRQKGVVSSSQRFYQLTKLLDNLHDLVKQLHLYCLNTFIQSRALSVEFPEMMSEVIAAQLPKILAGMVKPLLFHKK
Sequence of THRB (gene 7068) (P10828 whole entry, looked up, the tested form may be a part): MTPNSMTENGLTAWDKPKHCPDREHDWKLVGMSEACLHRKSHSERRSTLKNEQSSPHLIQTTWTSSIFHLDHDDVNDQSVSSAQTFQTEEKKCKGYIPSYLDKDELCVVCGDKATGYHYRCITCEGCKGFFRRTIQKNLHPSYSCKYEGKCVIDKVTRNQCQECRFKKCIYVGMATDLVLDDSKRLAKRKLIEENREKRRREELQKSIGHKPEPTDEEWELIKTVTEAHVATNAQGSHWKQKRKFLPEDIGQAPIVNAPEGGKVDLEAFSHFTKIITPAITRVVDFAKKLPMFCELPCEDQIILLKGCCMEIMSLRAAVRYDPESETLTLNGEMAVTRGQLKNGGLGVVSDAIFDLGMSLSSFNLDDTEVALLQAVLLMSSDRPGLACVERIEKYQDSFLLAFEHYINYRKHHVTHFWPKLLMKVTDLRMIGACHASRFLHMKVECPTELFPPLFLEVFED
Sequence of Thyroid hormone receptor alpha (Rattus norvegicus) + Thyroid hormone receptor beta (Rattus norvegicus) (P63059 whole entry, looked up): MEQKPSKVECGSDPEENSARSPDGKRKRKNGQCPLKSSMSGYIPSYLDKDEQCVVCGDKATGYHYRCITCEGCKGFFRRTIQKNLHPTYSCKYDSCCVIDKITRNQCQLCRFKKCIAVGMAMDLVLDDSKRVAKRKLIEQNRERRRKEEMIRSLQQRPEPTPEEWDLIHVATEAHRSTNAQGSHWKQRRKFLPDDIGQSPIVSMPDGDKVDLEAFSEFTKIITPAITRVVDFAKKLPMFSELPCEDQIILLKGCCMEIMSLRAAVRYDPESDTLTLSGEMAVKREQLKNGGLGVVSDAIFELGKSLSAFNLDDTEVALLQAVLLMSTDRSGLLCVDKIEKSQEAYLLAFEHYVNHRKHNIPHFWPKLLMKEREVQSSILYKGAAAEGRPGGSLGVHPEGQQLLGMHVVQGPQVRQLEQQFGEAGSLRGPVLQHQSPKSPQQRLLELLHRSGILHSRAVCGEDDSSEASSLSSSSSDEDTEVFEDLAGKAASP
Sequence of Thyroid hormone receptor alpha (Rattus norvegicus) + Thyroid hormone receptor beta (Rattus norvegicus) (P18113 whole entry, looked up): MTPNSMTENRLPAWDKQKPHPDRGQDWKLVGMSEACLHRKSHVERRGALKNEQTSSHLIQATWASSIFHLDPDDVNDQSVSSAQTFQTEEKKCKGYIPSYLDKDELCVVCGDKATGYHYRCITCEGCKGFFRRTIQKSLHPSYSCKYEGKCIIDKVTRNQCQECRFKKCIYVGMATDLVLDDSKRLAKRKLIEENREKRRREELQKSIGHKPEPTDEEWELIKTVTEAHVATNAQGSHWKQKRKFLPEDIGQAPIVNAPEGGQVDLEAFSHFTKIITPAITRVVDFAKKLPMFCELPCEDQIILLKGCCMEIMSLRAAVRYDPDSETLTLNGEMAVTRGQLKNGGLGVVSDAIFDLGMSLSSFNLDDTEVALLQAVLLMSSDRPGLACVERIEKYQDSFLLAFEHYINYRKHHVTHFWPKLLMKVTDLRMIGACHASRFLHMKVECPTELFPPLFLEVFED
Sequence of Retinoic acid receptor RXR-alpha (Homo sapiens) (P19793 whole entry, looked up): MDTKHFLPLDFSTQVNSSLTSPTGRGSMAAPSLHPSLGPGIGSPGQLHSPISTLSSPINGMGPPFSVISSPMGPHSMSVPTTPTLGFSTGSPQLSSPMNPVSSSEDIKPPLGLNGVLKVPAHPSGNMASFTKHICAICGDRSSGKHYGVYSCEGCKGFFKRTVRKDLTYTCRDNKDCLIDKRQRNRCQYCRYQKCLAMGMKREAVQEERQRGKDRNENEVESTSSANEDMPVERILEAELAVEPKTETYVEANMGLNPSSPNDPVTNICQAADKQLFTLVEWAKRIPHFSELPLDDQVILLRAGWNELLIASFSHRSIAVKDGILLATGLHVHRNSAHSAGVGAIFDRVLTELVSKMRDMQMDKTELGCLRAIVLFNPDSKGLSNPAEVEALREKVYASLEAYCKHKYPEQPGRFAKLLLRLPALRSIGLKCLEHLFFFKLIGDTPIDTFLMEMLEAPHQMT
Sequence of THRA (gene 7067) (P10827 whole entry, looked up, the tested form may be a part): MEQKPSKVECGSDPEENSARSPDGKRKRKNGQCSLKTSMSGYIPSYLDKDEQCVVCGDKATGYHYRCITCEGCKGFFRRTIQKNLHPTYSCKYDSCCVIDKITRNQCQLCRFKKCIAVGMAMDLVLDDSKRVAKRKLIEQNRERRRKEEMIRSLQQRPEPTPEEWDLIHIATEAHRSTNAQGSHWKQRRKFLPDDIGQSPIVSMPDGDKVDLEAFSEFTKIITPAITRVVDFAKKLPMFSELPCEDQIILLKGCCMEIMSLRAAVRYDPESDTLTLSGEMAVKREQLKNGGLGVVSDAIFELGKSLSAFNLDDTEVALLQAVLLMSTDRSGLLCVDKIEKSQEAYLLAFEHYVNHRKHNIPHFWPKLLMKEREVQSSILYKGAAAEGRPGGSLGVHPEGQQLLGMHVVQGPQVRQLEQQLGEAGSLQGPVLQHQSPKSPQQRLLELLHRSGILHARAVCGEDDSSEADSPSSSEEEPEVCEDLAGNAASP

For `O=C(O)C=C(C(F)(F)F)C(F)(F)F`, the AC50 (DIO1 (gene 1733)) was 20.2 µM (active).

In the case of `CCCCCCOC(=O)c1ccccc1O`, the outcome [1] is reported as “inactive”.

For `CCCCCCC(C)OC(=O)CCCCC(=O)OC(C)CCCCCC` (configuration not stated), the outcome [1] was “inactive”.

With `O=S(=O)(O)c1ccc2ccccc2c1` the outcome [2] was “inactive”, the outcome (THRA (gene 7067)) was “inactive” and the outcome (THRB (gene 7068) [3]) was “inactive”. The outcome (THRB (gene 7068) [4]) was “inactive”, the outcome [5] was “inactive” and the outcome [6] was “inactive”.

In the case of `O=C(O)C(F)(F)C(F)(F)C(F)(F)C(F)(F)C(F)(F)C(F)(F)C(F)(F)C(F)(F)Cl`, the outcome (DIO1 (gene 1733)) is reported as “inactive”.

With `O=C(O)C(F)(F)C(F)(F)C(F)(F)C(F)(F)C(F)(F)C(F)(F)C(F)(F)C(F)(F)C(F)(F)C(F)F` the AC50 (DIO1 (gene 1733)) was 88.7 µM (active).

In the case of `[Co]`, the outcome [1] is reported as “inactive”.

With `Nc1ccc(S(=O)(=O)Nc2nccs2)cc1` the outcome [6] was “inactive”.

In the case of `CCN(Cc1cccc(S(=O)(=O)O)c1)c1ccc(C(=C2C=CC(=[N+](CC)Cc3cccc(S(=O)(=O)O)c3)C=C2)c2ccc(O)cc2S(=O)(=O)[O-])cc1`, the AC50 (DIO1 (gene 1733)) is reported as 65 µM (active).

For `O=C(O)C(F)(F)C(F)(F)C(F)(F)C(F)(F)C(F)(F)C(F)(F)C(F)(F)C(F)(F)C(F)(F)C(F)(F)C(F)(F)C(F)(F)F`, the AC50 (DIO1 (gene 1733)) was 39 µM (active).

For `CC(Cc1ccc(O)c(O)c1)C(C)Cc1ccc(O)c(O)c1` (configuration not stated), the AC50 (DIO1 (gene 1733)) was 6.62 µM (active).

For `O=C(O)C(F)(F)C(F)(F)C(F)(F)C(F)(F)C(F)(F)C(F)(F)C(F)(F)C(F)(F)C(F)(F)C(F)(F)C(F)(F)C(F)(F)C(F)(F)F`, the AC50 (DIO1 (gene 1733)) was 23.7 µM (active).

In the case of `O=C(Cl)C(F)(F)C(F)(F)C(F)(F)C(F)(F)C(F)(F)C(F)(F)C(F)(F)C(F)(F)F`, the AC50 (DIO1 (gene 1733)) is reported as 165 µM (active).

With `CNC(=S)NC` the outcome [1] was “inactive”.

For `C=CC(=O)OCC(F)(F)C(F)(F)C(F)(F)C(F)(F)COC(=O)C=C`, the AC50 (DIO1 (gene 1733)) was 5.82 µM (active).

In the case of `COC(=O)C1CCC(C(=O)OC)CC1` (configuration not stated), the outcome [7] is reported as “inactive”, the outcome [8] is reported as “inactive” and the outcome [9] is reported as “inactive”.

For `CCCCCCCOC(=O)c1ccccc1C(=O)OCCCCCCC`, the outcome [10] was “inactive”, the outcome [11] was “inactive” and the outcome [12] was “inactive”. The outcome [8] was “inactive” and the outcome [13] was “inactive”.

With `CC(C)OC(=O)c1ccccc1C(=O)OC(C)C` the outcome [10] was “inactive”, the outcome [11] was “inactive” and the outcome [12] was “inactive”. The outcome [8] was “inactive”.

For `C#C[C@]1(O)CC[C@H]2[C@@H]3CCc4cc(OC)ccc4[C@H]3CC[C@@]21C`, the outcome (PGR (gene 5241) [14]) was “inactive”, the outcome [15] was “inactive” and the outcome [16] was “inactive”. For the same compound, the outcome (PGR (gene 5241) [17]) was “inactive” and the outcome [18] was “inactive”.

In the case of `CN(C)Cc1ccccc1O`, the outcome [1] is reported as “inactive”.

For `C(=C(c1ccccc1)c1ccccc1)c1ccccc1`, the AC50 (PGR (gene 5241) [14]) was 30.7 µM (active), the outcome [15] was “inactive” and the outcome [16] was “inactive”. The AC50 (PGR (gene 5241) [17]) was 32.3 µM (active).
